Reference: publication PMC7819943, “Rice protein-binding microarrays: a tool to detect cis-acting elements near promoter regions in rice”
In all, about 68,000 sequences were measured (“fluorescence intensity (a.u.)”: median about 9,100, highest 2% from about 16,000 on). The entries come from a sample that favours the highest values as a whole.

The sequences below were run against OsWRKY34 (Oryza sativa, UniProt Q0JBA9 1-250) (assay: protein-binding microarray (RPBM); PBS, 2% BSA, 51.3 ng/ul salmon testes DNA, 50 uM zinc acetate, 200 nM TF, 25 C, 1 h; high values mean tight binding). Conditions: protein: recombinant; tags: N-terminal polyhistidine and DsRed monomer fusion (pET32a); label: CyDye5-dUTP incorporated in the synthesized complementary strand; 3' TTTTT single-stranded linker to array surface; dsDNA, one strand shown.
Procedure, shortened: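 Using Ni–NTA, transcription factors fused N-terminally to polyhistidine and DsRed were purified after expression in E. coli BL21-CodonPlus. These were incubated at 200 nM with a blocked, double-stranded custom Agilent array for 1 h at 25 °C in a buffer containing 50 µM zinc acetate, and the array was washed. The binding signal is per-feature fluorescence intensity (arbitrary units) on an Axon 4000B scanner.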

OsWRKY34, sequence (Q0JBA9 entry or part of it): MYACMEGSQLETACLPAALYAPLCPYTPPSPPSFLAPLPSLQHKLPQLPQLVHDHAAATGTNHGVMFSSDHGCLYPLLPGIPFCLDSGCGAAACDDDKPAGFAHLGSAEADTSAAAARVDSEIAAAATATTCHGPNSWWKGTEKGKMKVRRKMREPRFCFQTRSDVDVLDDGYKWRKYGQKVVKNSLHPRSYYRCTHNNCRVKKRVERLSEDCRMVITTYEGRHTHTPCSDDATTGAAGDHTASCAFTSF

| Sequence | binding signal |
| --- | --- |
| AGCTTTCACCTCATTAAGACCGGTATCTGTTGAGACTTGACGGAGTCACCTAGTGCAG | 8860 fluorescence intensity (a.u.) |
| ATCCATCCGAGCTCTCTCTCTCTCTCTGTCTTCTCTCTACCGGAGTCACCTAGTGCAG | 10700 fluorescence intensity (a.u.) |
| AGGAGAGAAAGGAAGGTGGTGTGGGTGGTTGGTGGTGGTGCGGAGTCACCTAGTGCAG | 10300 fluorescence intensity (a.u.) |
| TTCATAGCCGCCGCATCTCCTTCTCTTCGACTTTTCTCCTCGGAGTCACCTAGTGCAG | 9080 fluorescence intensity (a.u.) |
| CACCTCCCCGCCCACCATTCCCACTTTCGCCCACACACACCGGAGTCACCTAGTGCAG | 9570 fluorescence intensity (a.u.) |
| TCTCTCTCACTCTTCCGGTCTTCCCTGGGCAGGCTAGCCGCGGAGTCACCTAGTGCAG | 8840 fluorescence intensity (a.u.) |
| ACTTCCGATGCGTAATAAGGCTTTAGTCCCACAACTGACGCGGAGTCACCTAGTGCAG | 8630 fluorescence intensity (a.u.) |
| ACACTCTCGCCGTCGCCGCCTCCTCGCCTCCGCTTACTCCCGGAGTCACCTAGTGCAG | 16700 fluorescence intensity (a.u.) |
| CTGGGTGTTCAGATATATTACTAGAGGTCATACCATACAACGGAGTCACCTAGTGCAG | 8130 fluorescence intensity (a.u.) |
| GGTTTTGCGGTTGAGCGAAACGACCCAATGGGAATCAAGACGGAGTCACCTAGTGCAG | 60000 fluorescence intensity (a.u.) |
| TAAGACGTTTTGACTTTTTTTTTTCCTATTTAAACCTTTTCGGAGTCACCTAGTGCAG | 13500 fluorescence intensity (a.u.) |
| TTGTAAGTTTGTGTGTAGGAAAGTTTTGATGTGAGGAAAACGGAGTCACCTAGTGCAG | 9150 fluorescence intensity (a.u.) |
| TTCCACGGTTTTCTTTTTTCGGTTTTTATCTTTTCTTTTTCGGAGTCACCTAGTGCAG | 13200 fluorescence intensity (a.u.) |
| TTATGGTTGTTTTCTTCGGTTCTTTGTTTTTTTAAAAAAACGGAGTCACCTAGTGCAG | 11600 fluorescence intensity (a.u.) |
| CTCCATTTAACAGATGACGTCGTTGACTTTTTCTTACATGCGGAGTCACCTAGTGCAG | 26900 fluorescence intensity (a.u.) |
| GTTGACTTTTTTTTAAACATGTTTGACCATTCATCTTATTCGGAGTCACCTAGTGCAG | 11100 fluorescence intensity (a.u.) |
| CTCCGTCCTTAAATATTTGACGTCGTTGACTTTTTTAAACCGGAGTCACCTAGTGCAG | 26000 fluorescence intensity (a.u.) |
| GCGCTCCCGTCGTTGTCTCCGCTGCTTTGTTTCTCGTCGCCGGAGTCACCTAGTGCAG | 11600 fluorescence intensity (a.u.) |
| GTAAACTTATTCTTTGGGCGTTGTTATTATTTGGGGCAATCGGAGTCACCTAGTGCAG | 11400 fluorescence intensity (a.u.) |
| AGCTTGGTTTCTGGGTTGGGTTGGGTTTGGTTGCGTTGCGCGGAGTCACCTAGTGCAG | 22700 fluorescence intensity (a.u.) |
| CGCATCTCGTTTTCTCTTTATTTGTTTCTTCTTTCGCTTTCGGAGTCACCTAGTGCAG | 13800 fluorescence intensity (a.u.) |
| CGCCGTTGACTTTTTAAAATTTGTTTGACCGTTCGTCTTACGGAGTCACCTAGTGCAG | 30700 fluorescence intensity (a.u.) |
| AGATGAGAGGTTTGGTTGGTTGGATGGTGGGGAGCGCCCGCGGAGTCACCTAGTGCAG | 10400 fluorescence intensity (a.u.) |

| Sequence | binding signal |
| --- | --- |
| CTCCGTTTGTAAATATTTGACGCCGTTGACTTTTTAAAATCGGAGTCACCTAGTGCAG | 22700 fluorescence intensity (a.u.) |
| ATTTCTTTTTGTTGTGTTATCGTGTTGTTTCGTCACTAGTCGGAGTCACCTAGTGCAG | 19600 fluorescence intensity (a.u.) |
| GGTGTGTTTGGCAAATGAGTTATGAGAGGTGTGATTGTTACGGAGTCACCTAGTGCAG | 8860 fluorescence intensity (a.u.) |
| CCTTGTATTCGGCCCGCACACGCCAACCTGTCCTGTTCTGCGGAGTCACCTAGTGCAG | 9600 fluorescence intensity (a.u.) |
| GTACGTACAACATTGTGTATCTGTTTTGTAAGTTATTAACCGGAGTCACCTAGTGCAG | 9710 fluorescence intensity (a.u.) |
| GTGAAGCGATCTGTATTGGTGGAGGGGAGGGGAGGGGATGCGGAGTCACCTAGTGCAG | 24000 fluorescence intensity (a.u.) |
| TTGTAGTCCGCTGCTTTCCCTTTCTTTTATCTTCTCTTTCCGGAGTCACCTAGTGCAG | 8450 fluorescence intensity (a.u.) |
| TATCTTATCAGGTCTCGTCTTCTTTAATCCAACCCTTGTTCGGAGTCACCTAGTGCAG | 8680 fluorescence intensity (a.u.) |
| GCCAAGACGCCCAAAGCACACACTCTCTCTCGCTGTCTTTCGGAGTCACCTAGTGCAG | 8490 fluorescence intensity (a.u.) |
| GTTTTTGTGCTTGGTGGTGGTGGTGGGTGATTTGCAGGGGCGGAGTCACCTAGTGCAG | 31700 fluorescence intensity (a.u.) |
| TTCACGTGTGTTTTGTGTAGTTTTCTACCAGTTTGTTGAACGGAGTCACCTAGTGCAG | 8470 fluorescence intensity (a.u.) |
| AGCCTGGAAGCCCATTCAGCGGCGGGGTTGGGGCGGCAGGCGGAGTCACCTAGTGCAG | 10200 fluorescence intensity (a.u.) |
| TTAATTTTTTTCTCATTTGTGCGTCCTATGGTCAAGCGTCCGGAGTCACCTAGTGCAG | 8490 fluorescence intensity (a.u.) |
| ACCTAGTACGTATACACCTCAATCCATTATAAATAGCAACCGGAGTCACCTAGTGCAG | 8280 fluorescence intensity (a.u.) |
| AGATGTTTCCGCTGATACTTTGATACGTCGTCCTTATTTGCGGAGTCACCTAGTGCAG | 10800 fluorescence intensity (a.u.) |
| GGGATGGATGTGCTGGGTTGGTGGCTGGTTGGCTGGCCGGCGGAGTCACCTAGTGCAG | 11000 fluorescence intensity (a.u.) |
| GCCATTTGTACGTTTCTATTTTCTCAGTAATCAGACCATTCGGAGTCACCTAGTGCAG | 11600 fluorescence intensity (a.u.) |
| TCTGAAGATGAGAGAGAGCTCACAGTTTATGGTTTTTGTACGGAGTCACCTAGTGCAG | 8830 fluorescence intensity (a.u.) |
| ATTATACGTTAATGGCTTTCTCGTTTTGTATACGCTGATTCGGAGTCACCTAGTGCAG | 9600 fluorescence intensity (a.u.) |
| GTGGGGTTTTCGATGGTGTTTCATTCTTTTTCTCAATGTACGGAGTCACCTAGTGCAG | 20300 fluorescence intensity (a.u.) |
| ATCCACTCCAGTCCCGTCCCGTTTCCTTGCTGCCCGGCCGCGGAGTCACCTAGTGCAG | 9660 fluorescence intensity (a.u.) |
| TTACTACTACCACTCGTTTTCTTGGCTTGGTTTGGTTTGGCGGAGTCACCTAGTGCAG | 13000 fluorescence intensity (a.u.) |
| TTACTATACTATTAATATCTGATCACACCTGTCATACACACGGAGTCACCTAGTGCAG | 9710 fluorescence intensity (a.u.) |
